Experimental data from PMC5540273 (PLoS ONE, 2017).

Columns and labels:
Settings in all cases: concentration: 1 μM, replicates: in singlicate; n = 1
[1] = tested on: T1, PIK4CB
T1 construct: gene PI4KB

[2] = tested on: PIKFYVE
[3] = tested on: PIM1
[4] = tested on: PIM2
[5] = tested on: PIM3
[6] = tested on: PIP5K1A
[7] = tested on: PIP5K1C
[8] = tested on: PIP5K2B
[9] = tested on: T2, PIP5K2C
T2 construct: gene PIP4K2C

[10] = tested on: T3, PKAC-alpha
T3 construct: gene PRKACA
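Note: KINOMEscan kinase panel screen.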

Compound	%Inh [1] [%]	%Inh [2] [%]	%Inh [3] [%]	%Inh [4] [%]	%Inh [5] [%]	%Inh [6] [%]	%Inh [7] [%]	%Inh [8] [%]	%Inh [9] [%]	%Inh [10] [%]
COc1ccc2cc(-c3nc(-c4ccccc4C(C)C)[nH]c3-c3ccncc3)ccc2c1 [SB-660566]	0	0	15	0	0	18	0	38	0	0
COc1nccc(-c2c(-c3ccc(F)cc3)ncn2CCCN2CCOCC2)n1 [SB-282852]	49	37	7	0	0	12	4	0	8	0
COc1cccc(C2=C(Nc3cc(Cl)c(O)c(Cl)c3)C(=O)NC2=O)c1 [SB-390767]	21	0	0	0	0	0	66	15	15	0
CS(=O)(=O)Cc1ccc(Nc2nccc(-c3c(-c4cccc(NC(=O)C5CCCCC5)c4)nn4ncccc34)n2)cc1 [GSK350559]	45	2	12	10	17	0	100	12	83	31
Cc1ccccc1Cn1ccn2c(=O)cc(N3CCOCC3)nc12 [GSK2269905]	9	0	17	0	0	0	11	12	10	0
